Hits are enriched below; roughly 19% of the tested compounds scored in any of these assays.
DT40 TDP1 CPT: qHTS for Inhibitors of human tyrosyl-DNA phosphodiesterase 1 (TDP1): qHTS in cells in presence of CPT; chicken DT40 Tdp1-/-;hTDP1 cells + 20 nM CPT, ATP luminescence, 48 h; hit rate 12% among 420,000; Potency, µM (highest dose often 46.2 µM), without a hit: at the top dose activity change, negative = growth inhibition, actives largely listed as inhibitors; also: nearly all actives have a fitted effect of over 55% in size
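Chicken DT40 Tdp1-/- cells complemented with human TDP1, 400 cells/well, exposed to compounds plus 20 nM camptothecin for at least 48 h at 37 C; viability read as ATP content by CellTiter-Glo luminescence.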
RORgamma inh: qHTS for inhibitors of ROR gamma transcriptional activity; Nuclear receptor ROR-gamma (Mus musculus), P51450; Drosophila S2 Gal4-RORgamma UAS-luciferase reporter, 20 h; Potency, µM (series often up to 53.6 µM), without a hit: at the top dose activity change, negative = inhibition, actives largely listed as inhibitors; hit rate 5.4% among 310,000; also: nearly all actives have a fitted effect of over 60% in size
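Using a luciferase readout, inhibitors were identified by reduced reporter activity in Drosophila cells coexpressing a copper-inducible Gal4–ROR gamma fusion and UAS-driven Photinus luciferase, incubated 20 hr after 700 uM copper sulfate.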
TDP1 block: qHTS Assay for Inhibitors of Tyrosyl-DNA Phosphodiesterase (TDP1) | Tyrosyl-DNA phosphodiesterase 1 (Homo sapiens), Q9NUW8 | recombinant TDP1, AlphaScreen DNA substrate cleavage | Potency, µM (series often up to 130 µM), for the others: top-dose activity change, negative = inhibition, actives largely listed as inhibitors | hit rate 0.28% among 350,000 | AID 485290, 2010; also: nearly all actives have a fitted effect of over 40% in size
Target sequence (Q9NUW8 whole entry, looked up): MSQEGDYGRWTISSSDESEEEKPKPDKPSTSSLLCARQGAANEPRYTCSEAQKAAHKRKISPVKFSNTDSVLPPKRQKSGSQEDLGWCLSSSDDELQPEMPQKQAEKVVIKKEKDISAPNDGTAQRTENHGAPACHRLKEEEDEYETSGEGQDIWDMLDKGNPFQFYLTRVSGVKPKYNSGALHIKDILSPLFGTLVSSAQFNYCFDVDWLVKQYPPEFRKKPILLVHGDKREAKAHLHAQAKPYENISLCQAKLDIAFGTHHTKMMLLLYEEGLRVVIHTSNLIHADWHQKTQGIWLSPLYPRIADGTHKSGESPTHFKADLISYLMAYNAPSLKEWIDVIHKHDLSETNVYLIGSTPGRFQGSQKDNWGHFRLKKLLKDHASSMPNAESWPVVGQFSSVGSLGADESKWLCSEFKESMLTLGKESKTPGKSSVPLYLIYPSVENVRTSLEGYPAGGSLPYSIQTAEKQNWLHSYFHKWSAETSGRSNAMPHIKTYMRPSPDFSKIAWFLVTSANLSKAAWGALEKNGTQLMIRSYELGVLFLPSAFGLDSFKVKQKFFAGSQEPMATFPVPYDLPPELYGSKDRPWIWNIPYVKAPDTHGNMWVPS
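Signal: AlphaScreen proximity between streptavidin donor and anti-FITC acceptor beads on intact substrate. Reaction: Tdp1 1 nM, substrate 15 nM final, 5 min RT after 15 min compound preincubation.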
DT40 TDP1 no CPT: qHTS for Inhibitors of human tyrosyl-DNA phosphodiesterase 1 (TDP1): qHTS in cells in absence of CPT. DT40 Tdp1-/- hTDP1 cells, no CPT, ATP luminescence, 48 h. Potency, µM (titrated, usually from 46.2 µM), for the others: at the highest dose activity change, negative = growth inhibition, most hits filed as inhibitors. hit rate 15% among 420,000. AID 686978, 2013; also: nearly all actives have a fitted effect of over 55% in size
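Growth of hTDP1-complemented DT40 Tdp1-knockout cells is measured by ATP luminescence after at least 48 hr compound exposure at 37 °C, with DMSO substituting for the 20 nM CPT used in the parallel screen.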
VP16 counter: VP16 counterscreen qHTS for inhibitors of ROR gamma transcriptional activity; Potency, µM (top dose mostly 53.6 µM), for the others: top-dose activity, negative = inhibition, hits mostly inhibitors; Drosophila S2 Gal4-VP16 UAS-luciferase, luminescence, 20 h; hit rate 3.5% among 310,000;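 also: Gal4-VP16 expression switched on by copper sulfate through the metallothionein promoter; nearly all actives have a fitted effect of over 50% in size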
* marks the source's active call; other numbers are inactive results; ? = inconclusive; nt = no result shown; [ ] = another dose, or the depositor's remark. Calls follow the shape of the dose curve; as a rule, active = well fitted curve in the direction sought with a large enough effect; inconclusive = small, poorly fitted or top-dose-only effect, or another doubt; inactive = no such curve, though single readings can be large; an effect the other way counts as inactive or inconclusive. % is scaled to controls: 0 for no effect and ±100 for the full control effect; potency is read from the fitted curve at half-maximal effect.

SMILES	DT40 TDP1 CPT	RORgamma inh	TDP1 block	DT40 TDP1 no CPT	VP16 counter
CCCNC(=O)c1onc(CSc2ccc(F)c(F)c2)c1C(=O)NCCC	15µM*	nt	nt	?	nt
CC(C)n1c(=N)c(C(=O)NCc2cccnc2)cc2c(=O)n3ccccc3nc21	-6%	nt	nt	-9%	nt
COc1ccc(C(=O)NC(=S)Nc2ccccc2N2CCOCC2)cc1Br	?	6.3µM*	5%	18µM*	6.3µM*
Cc1ccccc1OC1C=CC(C#Cc2ccc(Br)cc2)OC1CO (configuration not stated)	nt	1%[10 µM]	10%[21 µM]	nt	-6%[10 µM]
COc1cccc(CNCCSc2nnnn2C)c1OCc1ccc(Cl)cc1	21µM*	nt	7%	?	nt
CC(=O)c1cccc(NC(=O)c2c(F)c(F)c(F)c(F)c2F)c1	?	-22%	-2%	29µM*	?
O=C(COc1ccc2c3c(c(=O)oc2c1)CCC3)N1CCN(c2ccccc2)CC1	?	20%	7%	?	18%
CC1CCCCC1NC(=O)/C=C/c1nc2ccccc2s1 (configuration not stated)	?	39%	2%	?	25%
COc1cccc2cc(C(=O)Nc3cccc(C)n3)c(=O)oc12	-3%	-2%	-1%	-16%	-4%
Cc1nn(C)c2c1c(C(F)(F)F)cc(=O)n2C(C)C(=O)NCCc1ccccc1 (configuration not stated)	0.18µM*	nt	7%	-83%	nt
COc1ccc(-c2cc(C)no2)cc1S(=O)(=O)N1CCN(c2ccc([N+](=O)[O-])cc2)CC1	?	6%	7%	0%	5%
O=C(CCCN1C(=O)/C(=C\c2cccc(Br)c2)SC1=S)Nc1cccnc1	?	1%	6%	15µM*	-5%
CCS(=O)(=O)Nc1ccc(C(=O)CC2(O)C(=O)Nc3ccc(Br)cc32)cc1 (configuration not stated)	21µM*	-15%	2%	6.5µM*	0%
COc1ccc(C(=O)NCC(c2ccc(N(C)C)cc2)N2CCCC2)cc1 (configuration not stated)	?	nt	3%	?	nt
Cc1cccc(Nc2nc(N)c([N+](=O)[O-])c(N3CCOCC3)n2)c1	-2%	27%	2%	?	2%
COc1ccc(-c2nnc(N(C)C(=O)C3CCCO3)s2)cc1 (configuration not stated)	-9%	?	4%	?	-15%
O=C(NNC1=Nc2cccc3cccc1c23)c1ccc(Br)cc1	12µM*	0.71µM*	-3%	13µM*	2µM*
CC1CCN(C(=O)c2ccc(S(=O)(=O)Cc3ccccc3F)c([N+](=O)[O-])c2)CC1	?	6%	3%	16µM*	-5%
COc1ccc(CCN(C(=O)C(F)(F)F)C(C(=O)NC2CCCCC2)c2ccc(C)s2)cc1OC (configuration not stated)	12µM*	-38%	-3%	9.2µM*	-9%
CNC(=O)CSc1nnc(-c2cccc(S(=O)(=O)N3CCOCC3)c2)n1-c1ccc(F)cc1	-13%	20%	6%	-3%	-1%
COc1ccc(NC(=O)CN2C(=O)C(C)Oc3ccccc32)c(OC)c1 (configuration not stated)	-9%	15%	6%	?	2%

Source: PubChem
